Laboratory results published in PubChem BioAssay AID463173 (ICCB-Longwood Screening Facility, Harvard Medical School, 2010).
Screen size: about 52,000 compounds; about 4,300 (8.3%) were called active. Rule as the data show it: active = survival mostly below about 52% (no sharp cut-off); inactive = mostly above about 56%. The list comes from a sample in which actives are over-represented; it also holds similar structures and randomly drawn compounds.

system: DeltatarO mutant; experiment: growth inhibition of S. aureus wild type versus tarO mutant, primary screen, teichoic acid synthesis inhibitors, RN4220, OD600 (AID 463173); conditions: OD600, 18 h, stronger effect = lower value, concentration not given here

Structure (SMILES)	survival
O=C(Nc1nc2ccccc2s1)c1cccn(Cc2ccccc2)c1=O	83% (inactive)
Cc1ccc(NC(=O)N(Cc2ccc3c(c2)OCO3)C2CCN(Cc3ccccc3)CC2)cc1F	87% (inactive)
CC(C)Cc1nc2cccnc2n1C1CCNCC1	120% (inactive)
O=C(Nc1ccon1)c1cccn(Cc2cccc([N+](=O)[O-])c2)c1=O	102% (inactive)
COc1ccc(Br)cc1CN1CCN(C(=O)Cc2ccccc2)CC1	73% (inactive)
CC1CC(=O)C2CCCCC2N1 (stereo not given)	84% (inactive)
CSc1nc2ccccc2c(=O)n1-c1ccccc1C	95% (inactive)
Nc1c(C(=O)Nc2ccc(Br)cc2F)sc2nc3c(cc12)N1CCC3CC1	132% (inactive)
O=C(Nc1ccc(Br)cc1C(=O)c1ccccc1)c1ccccc1	-1% (active)
CCC(C(=O)Nc1ccccc1F)N1C(=O)CN=C(c2ccccc2)c2ccccc21 (stereo not given)	84% (inactive)
CSc1ccc(C(c2c(O)c3ccccc3oc2=O)c2c(C)n(C)n(-c3ccccc3)c2=O)cc1 (stereo not given)	128% (inactive)
O=C(Nc1ccc(F)c(Cl)c1)N(Cc1ccc2c(c1)OCO2)C1CCN(Cc2ccccc2)CC1	68% (inactive)
CC(C)C(=O)N1N=C(c2cccnc2)CC1(O)C(F)(F)F (stereo not given)	66% (inactive)
CCNCC1(c2ccc(OC)c(OC)c2)CCCC1	94% (inactive)
O=c1cccc2n1CC1CC2CN(c2ncnc3c2cnn3-c2ccc(Cl)cc2)C1 (stereo not given)	52% (inactive)
CN1CCN(C(=O)COc2cccc3ccccc23)CC1	98% (inactive)
COc1ccc(C=C2C(=O)NC(=S)NC2=O)cc1	96% (inactive)
Cc1ccccc1-c1nc(CN2C(=O)CN=C(c3ccccc3)c3ccccc32)c(C)o1	-1% (active)
CCC(C)c1c(O)[nH]c(=S)[nH]c1=O (stereo not given)	82% (inactive)
O=C(COc1ccc(Cl)cc1)Nc1ccc(Cl)cc1C(=O)c1ccccc1	83% (inactive)
Cc1c(C(c2ccc(Br)cc2)c2c(O)c3ccccc3oc2=O)c(=O)n(-c2ccccc2)n1C (stereo not given)	49% (active)
O=C(CCc1nc(C2=CCN(Cc3cccc(Cl)c3)CC2)no1)Nc1ccccc1F	81% (inactive)
Cc1c(C(c2ccc(F)cc2)c2c(O)c3ccccc3oc2=O)c(=O)n(-c2ccccc2)n1C (stereo not given)	89% (inactive)
CCSc1nnc(NC(=O)c2cccn(Cc3ccc(Cl)cc3)c2=O)s1	73% (inactive)

Structure (SMILES)	survival
Cc1cccc(-n2c(/C=C/c3c[nH]c4ccccc34)nc3ccccc3c2=O)c1	26% (active)
O=C(COc1cc(Cl)ccc1Cl)Nc1ccc(Cl)cc1C(=O)c1ccccc1	69% (inactive)
Cc1ccc(-n2c(/C=C/c3cc(Br)cs3)nc3ccccc3c2=O)cc1	74% (inactive)
COc1cc(OC)cc(C(=O)Nc2ccc(Cl)cc2C(=O)c2ccccc2Cl)c1	171% (inactive)
Cc1ccccc1-n1nc(C)c2c1NC(=O)CSC2c1ccc(N(C)C)cc1 (stereo not given)	43% (active)
COc1ccc(C2(CN)CCOCC2)cc1	88% (inactive)
COC(=O)CC1=C(C(=O)OC)C2(C(=O)Nc3ccc(F)cc32)C(C#N)=C(N)O1 (stereo not given)	65% (inactive)
O=C1CC(=O)N(C2CCCCC2)C(=O)N1	77% (inactive)
Cn1c(=O)n(C)c2cc(CNCCc3ccccc3F)ccc21	68% (inactive)
O=S1(=O)CC2(N3CCOCC3)CCCCC21 (stereo not given)	84% (inactive)
O=C(CN1C(=O)CN=C(c2ccccc2)c2ccccc21)Nc1cccc(C(F)(F)F)c1	57% (inactive)
Cc1nnc(NC(=O)c2cccn(Cc3ccccc3F)c2=O)s1	94% (inactive)
CCCCn1c(=O)c(C(=O)NC)c(O)c2ccccc21	99% (inactive)
Cc1cccc(-n2c(/C=C\c3cccc(Br)c3)nc3ccccc3c2=O)c1	113% (inactive)
CSc1ccc(CN2CCN(C(=O)COc3cccc(C)c3)CC2)cc1	84% (inactive)
CC(C)(C)c1ccc(C(=O)Nc2ccc(Cl)cc2C(=O)c2ccccc2)cc1	6% (active)
Cc1cc(OCC(=O)N2CCN(CCc3ccncc3)CC2)ccc1Cl	49% (inactive)
O=C(COc1ccccc1Cl)N1CCN(CCc2ccncc2)CC1	95% (inactive)
O=C1CC(=O)N(c2ccccc2)C(=O)N1c1ccccc1	90% (inactive)
Cc1cc(C)cc(-n2c(/C=C/c3cccc(F)c3)nc3ccccc3c2=O)c1	83% (inactive)
Cc1cccc(Cn2cccc(C(=O)Nc3nc4ccccc4s3)c2=O)c1	122% (inactive)
O=c1cccc2n1CC1CC2CN(c2nc(Cl)nc(Cl)n2)C1 (stereo not given)	80% (inactive)
COc1cccc(C2SCC(=O)Nc3c2c(C)nn3-c2ccc(C)c(Cl)c2)c1OC (stereo not given)	55% (inactive)
CCc1ccc(OCC(=O)N2CCN(CCc3ccncc3)CC2)cc1	98% (inactive)

Structure (SMILES)	survival
COc1ccccc1C1SCC(=O)Nc2c1c(C)nn2-c1cccc(C)c1 (stereo not given)	-1% (active)
Cc1ccc(NC(=O)N(Cc2ccc3c(c2)OCO3)C2CCN(Cc3ccccc3)CC2)cc1C	17% (active)
Cc1ccc(-n2c(/C=C\c3ccc(F)c(F)c3)nc3ccccc3c2=O)c(C)c1	98% (inactive)
CC(C)c1ccc(OCC(=O)N2CCN(CCc3ccncc3)CC2)cc1	44% (active)
CCOC(=O)CC1=C(C(=O)OCC)C2(C(=O)N(C)c3ccccc32)C(C#N)=C(N)O1 (stereo not given)	0% (active)
CCc1ccccc1NC(=O)c1cccn(Cc2ccccc2F)c1=O	47% (active)
Cc1ccc(OCC(=O)Nc2ccc(Cl)cc2C(=O)c2ccccc2)cc1C	69% (inactive)
COc1ccc(C(=O)Nc2ccc(Cl)cc2C(=O)c2ccccc2)c(OC)c1	2% (active)
O=S1(=O)N(Cc2ccccc2)CCCN1Cc1ccc(F)cc1Cl	87% (inactive)
c1cc(CN2CCNCC2)ccn1	105% (inactive)
CCCCc1nc2ccccc2c(=O)n1-c1cccc(OC)c1	119% (inactive)
CCN(CC)C(=O)c1ccc(NC(=O)c2ccc(-c3nn(C)c(=O)c4ccccc34)cc2)cc1	68% (inactive)
CC(=O)N(C1=NCCCS1)c1ccc(C)cc1	99% (inactive)
Nc1c(C(=O)Nc2cccc(Br)c2)sc2nc3c(cc12)N1CCC3CC1	40% (active)
CCOC(=O)c1ccc(NC(=O)c2cccn(Cc3ccccc3F)c2=O)cc1	86% (inactive)
Cc1cccc(C)c1OCC(=O)Nc1ccc(Cl)cc1C(=O)c1ccccc1	17% (active)
O=C(COc1ccc(Br)cc1)Nc1ccc(Cl)cc1C(=O)c1ccccc1	83% (inactive)
Cc1ccc(NC(=O)Cn2cc(C(=O)c3ccccc3)c3ccccc32)cc1	122% (inactive)
COC(=O)c1ccccc1NC(=O)c1cccn(Cc2cccc(Cl)c2)c1=O	73% (inactive)
CCN1CCN(C(=O)COc2ccc(S(=O)(=O)N(C)Cc3ccccc3)cc2)CC1	87% (inactive)
CCOC(=O)c1ccc(NC(=O)CSc2nc3c(cc2C#N)N2CCC3CC2)cc1	76% (inactive)
COc1ccc(NC(=O)CN2C(=O)CN=C(c3ccccc3)c3ccccc32)c(OC)c1	99% (inactive)
CCc1nc2ccccc2c(=O)n1-c1cccc(OC)c1	91% (inactive)
N#Cc1cc2c(nc1SCC(=O)Nc1ccc(C(F)(F)F)cc1)C1CCN2CC1	8% (active)

Structure (SMILES)	survival
COc1ccc(C(C(=O)NC2CCCCC2)N(CCN2CCOCC2)C(=O)Cc2c[nH]c3ccccc23)cc1OC (stereo not given)	59% (inactive)
Cc1cccc(CSc2nc3c(cc2C#N)CN(C)CC3)c1	101% (inactive)
COc1ccc(OC)c(NC(=O)Cn2cc(C(=O)c3ccccc3F)c3ccccc32)c1	70% (active)
O=C1CN=C(c2ccccc2)c2cc(Cl)ccc2N1Cc1ccc(Cl)cc1	66% (inactive)
CCCSc1nc2ccccc2c(=O)n1-c1ccccc1OC	-2% (active)
CC1=CC(=O)C2=C(C)CC(O)C3C(C)C(=O)OC3C12 (stereo not given)	100% (inactive)
CSc1ncc(C(=O)Nc2ccc(Cl)cc2C(=O)c2ccccc2)c(C)n1	98% (inactive)
CCN(CC)c1ccc(C=C(C#N)C#N)cc1	91% (inactive)
COc1ccc(C2CC(=O)Oc3c2c(=O)oc2ccccc32)c(OC)c1OC (stereo not given)	75% (inactive)
CC(C)c1ccc(OCC(=O)N2CCN(CCc3ccccn3)CC2)cc1	66% (inactive)
O=C(Nc1ccc(Cl)cc1C(=O)c1ccccc1)c1ccccc1Br	24% (active)
CN(C)c1ccc(NC(=O)c2sc3nc4c(cc3c2N)N2CCC4CC2)cc1	146% (inactive)
CCCCCn1c(=O)c(C(=O)Nc2ccccc2S(N)(=O)=O)c(O)c2ccccc21	0% (active)
C=C1N2CCC(CC2)C1(O)c1ccc(C)cc1 (stereo not given)	44% (active)
Cc1ccc(Cn2cccc(C(=O)Nc3ccc4c(c3)OCO4)c2=O)cc1	75% (inactive)
COc1cccc(-n2c(/C=C\c3ccc(Cl)cc3)nc3ccccc3c2=O)c1	30% (active)
Cc1ccc(Cl)cc1NC(=O)N(Cc1ccc2c(c1)OCO2)C1CCN(Cc2ccccc2)CC1	55% (inactive)
O=S1(=O)N(Cc2ccccc2Cl)CCCN1Cc1ccccc1Cl	10% (active)
Cc1cccc(-n2c(-c3ccco3)nc3ccccc3c2=O)c1	94% (inactive)
Cc1ccc(-n2c(/C=C/c3ccc(Br)s3)nc3ccccc3c2=O)cc1C	90% (inactive)
Cc1cc(N)n(C2CCN(C)CC2)n1	94% (inactive)
Cc1ccc(-n2c(/C=C/c3cc(Br)cs3)nc3ccccc3c2=O)cc1C	71% (inactive)
CCC(C)N1CCN(Cc2cc(OC)c(OC)cc2OC)CC1 (stereo not given)	108% (inactive)
